This is an account of results in PubChem BioAssay (EPA / NIEHS).

The term AC50 denotes the concentration at which the activity in the assay is half-maximal.

Assay [1] has as its target Paired box protein Pax-6 (Homo sapiens) (UniProt P26367). Nature of the assay: ATG_Pax6_CIS: Attagene CIS-FACTORIAL HepG2 Assay for human Paired Box 6 (PAX6) (AID 2282956). Conditions: HepG2 CIS-FACTORIAL PAX6 reporter transcription, RNA readout; actives raise or lower the signal. In a few lines:
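After twenty-four hours of chemical exposure, transfected HepG2 cells are harvested for RNA. Cis-promoter reporter transcripts are amplified, fluorescently labelled and sized by capillary electrophoresis, with gain and loss of signal scored against DMSO.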

Assay [2] can be described thus: ATG_PXRE_CIS: Attagene CIS-FACTORIAL HepG2 Assay for human Pregnane X Receptor Element (PXRE) (AID 2282957). Conditions: HepG2 Attagene CIS-FACTORIAL PXRE reporter, mRNA; actives raise or lower the signal. Put shortly:
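Cells: HepG2, transiently transfected reporter units under cis promoter control. Exposure: 24 h. Detection: reporter mRNA via RT-PCR/CE fluorescence; bidirectional fitting, DMSO-referenced.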

Assay [3] is described as follows: ATG_PPRE_CIS: Attagene CIS-FACTORIAL HepG2 Assay for human Peroxisome Proliferator-activated Response Element (PPRE) (AID 2282958). Conditions: HepG2 PPRE cis-element reporter, Attagene transcription factor profiling; actives raise or lower the signal. Put shortly: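 Transcript-level reporter induction in transfected HepG2 cells after 24 h chemical exposure, quantified by fluorescence from RT-PCR products separated by capillary electrophoresis.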

Assay [4] in a line: ATG_RORE_CIS: Attagene CIS-FACTORIAL HepG2 Assay for human RAR-related Orphan Receptor Element (RORE) (AID 2282959). Conditions: HepG2 Attagene cis-factorial RORE reporter, mRNA; actives raise or lower the signal. Put shortly: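 Multiplexed reporter assay measuring mRNA induction from a cis promoter element in transiently transfected HepG2 cells after 24 h treatment. Detection via RT-PCR and capillary electrophoresis fluorescence; DMSO serves as baseline.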

Assay [5] can be described thus: ATG_Sox_CIS: Attagene CIS-FACTORIAL HepG2 Assay for human SRY-box transcription factor (SOX) (AID 2282960). The settings on record: HepG2 Attagene cis-factorial SOX reporter, mRNA; actives raise or lower the signal. Put shortly: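 Cells were transfected with reporter constructs under cis-regulatory promoters, then exposed to chemicals for 24 h. Reporter transcripts were quantified by fluorescence after RT-PCR and capillary electrophoresis; activity was fitted in both directions against DMSO.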

Assay [6] concerns the target Transcription factor Sp1 (Homo sapiens) (UniProt P08047). The assay can be described thus: ATG_Sp1_CIS: Attagene CIS-FACTORIAL HepG2 Assay for human Specificity Protein 1 (Sp1) (AID 2282961). Conditions: HepG2 Sp1 cis-reporter transcription, actives raise or lower the signal. In a few lines:
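Measures mRNA induction of an Sp1-linked reporter in HepG2 cells 24 h post-dosing. Multiplexed reporters read by RT-PCR and capillary electrophoresis; DMSO serves as negative control and baseline.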

Assay [7] can be described thus: ATG_SREBP_CIS: Attagene CIS-FACTORIAL HepG2 Assay for human Sterol Regulatory Element Binding (SREBP) (AID 2282962). Conditions: HepG2 Attagene cis-factorial SREBP reporter, mRNA; actives raise or lower the signal. In a few lines: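 Twenty-four hours after chemical dosing of transfected HepG2 cultures, reporter RNA was converted to cDNA, amplified, end-labelled with 6-FAM and resolved by capillary electrophoresis. Responses were fitted relative to DMSO.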

In assay [8] the target is Signal transducer and activator of transcription 3 (Homo sapiens) (UniProt P40763). Nature of the assay: ATG_STAT3_CIS: Attagene CIS-FACTORIAL HepG2 Assay for human Signal Transducer and Activator of Transcription 3 (STAT3) (AID 2282963). The settings on record: HepG2, Attagene cis-factorial STAT3 reporter transcription; actives raise or lower the signal. Put shortly: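 Values derive from bidirectional fits relative to DMSO of reporter mRNA levels, measured by RT-PCR with capillary electrophoresis, in HepG2 cells carrying transiently transfected cis-regulated reporter units and exposed 24 h.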
Signal transducer and activator of transcription 3 (Homo sapiens), sequence (P40763 whole entry, looked up): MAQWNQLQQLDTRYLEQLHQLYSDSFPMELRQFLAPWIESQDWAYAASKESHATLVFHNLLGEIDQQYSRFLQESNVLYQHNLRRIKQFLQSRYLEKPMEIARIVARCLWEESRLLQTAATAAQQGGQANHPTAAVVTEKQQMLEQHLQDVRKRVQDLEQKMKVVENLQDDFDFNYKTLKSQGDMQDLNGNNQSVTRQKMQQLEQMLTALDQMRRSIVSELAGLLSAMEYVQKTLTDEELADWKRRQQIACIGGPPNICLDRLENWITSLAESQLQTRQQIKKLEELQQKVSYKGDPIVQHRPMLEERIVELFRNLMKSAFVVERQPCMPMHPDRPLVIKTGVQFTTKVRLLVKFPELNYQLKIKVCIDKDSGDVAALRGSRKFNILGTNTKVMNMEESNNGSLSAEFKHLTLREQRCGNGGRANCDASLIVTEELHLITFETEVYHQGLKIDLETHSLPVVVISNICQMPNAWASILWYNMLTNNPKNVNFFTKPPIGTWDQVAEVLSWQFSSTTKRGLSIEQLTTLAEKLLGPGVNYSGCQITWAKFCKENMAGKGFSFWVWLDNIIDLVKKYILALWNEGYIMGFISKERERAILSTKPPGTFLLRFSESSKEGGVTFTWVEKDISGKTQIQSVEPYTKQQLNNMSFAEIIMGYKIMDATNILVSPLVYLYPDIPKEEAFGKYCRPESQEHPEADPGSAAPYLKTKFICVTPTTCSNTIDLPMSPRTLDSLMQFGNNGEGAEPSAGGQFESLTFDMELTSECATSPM

A short description of assay [9]: ATG_TA_CIS: Attagene CIS-FACTORIAL HepG2 Assay for human TA Basal Promoter (AID 2282964). Conditions: HepG2 Attagene CIS-factorial TA basal promoter reporter; actives raise or lower the signal. Put shortly: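 Background-control readout: TA basal promoter reporter mRNA, fitted in both directions relative to DMSO. Measured by RT-PCR and capillary electrophoresis 24 hours after treating HepG2 human liver cells transiently carrying multiplexed cis-regulated reporter constructs.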

Assay [10] is described as follows: ATG_TCF_b_cat_CIS: Attagene CIS-FACTORIAL HepG2 Assay for human T-Cell-Factor with beta-catenin (TCF/b-cat) (AID 2282965). The settings on record: HepG2 TCF/beta-catenin cis-reporter transcription, actives raise or lower the signal. Put shortly: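 Cells of the HepG2 line carry transiently transfected reporter units whose promoters respond to endogenous factors. Twenty-four hours post-dosing, reporter mRNA induction is measured by fluorescent RT-PCR and capillary electrophoresis, with DMSO as baseline.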

Assay [11] is described as follows: ATG_TAL_CIS: Attagene CIS-FACTORIAL HepG2 Assay for human TAL Basal Promoter (AID 2282966).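 Further: background control endpoint measuring basal TAL promoter reporter mRNA not a specific factor.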 The settings on record: HepG2 Attagene cis-factorial TAL promoter reporter; actives raise or lower the signal. In a few lines: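 RT-PCR plus capillary electrophoresis quantifies reporter mRNA induction in transiently transfected HepG2 cells after 24 h chemical treatment. DMSO serves as negative control and baseline for bidirectional fitting.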

Assay [12] is described as follows: ATG_TGFb_CIS: Attagene CIS-FACTORIAL HepG2 Assay for human Transforming Growth Factor (TGF) (AID 2282967). Conditions: HepG2 Attagene CIS TGFb reporter, mRNA transcription; actives raise or lower the signal. Put shortly: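 Endogenous TGFB1-linked transcription factor activity read as reporter mRNA via RT-PCR and capillary electrophoresis, 24 h after dosing transiently transfected HepG2 cells. Gain or loss of signal fitted relative to DMSO.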

Assay [13] is described as follows: ATG_VDRE_CIS: Attagene CIS-FACTORIAL HepG2 Assay for human Vitamin D Receptor Element (VDRE) (AID 2282968). Conditions: HepG2 VDRE cis-reporter transcription, actives raise or lower the signal. In a few lines:
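Cell-based multiplexed reporter format in human liver HepG2 cells, 24 h post-dose. Fluorescence from capillary electrophoresis of reporter cDNA gives the signal, with DMSO as negative control and baseline.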

Assay [14] addresses Estrogen receptor (Homo sapiens) (UniProt P03372). The assay can be described thus: ATG_ERa_TRANS: Attagene TRANS-FACTORIAL HepG2 Assay for human Estrogen Receptor alpha (ERa) (AID 2282970; active means hit-call score of the fitted dose curve at least 0.9, where 1 is the maximum). Conditions: HepG2 Attagene TRANS ERa GAL4 reporter, mRNA. In a few lines:
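Cells: HepG2, transiently transfected. Construct: GAL4-UAS reporter units regulated by exogenous NR-Gal4 chimeras. Time: 24 h. Detection: reporter mRNA by RT-PCR, capillary electrophoresis, fluorescence. Baseline: DMSO, upward fitting.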

Assay [15] deals with X-box-binding protein 1 (Homo sapiens) (UniProt P17861). The assay can be described thus: ATG_Xbp1_CIS: Attagene CIS-FACTORIAL HepG2 Assay for human X-box Binding Protein 1 (XBP1) (AID 2282972). Conditions: HepG2 XBP1 cis-element reporter, Attagene multiplex; actives raise or lower the signal. In a few lines: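 After a 24-hour chemical exposure of HepG2 cells carrying cis-regulated reporters, reporter mRNA levels are assessed. Quantification uses RT-PCR, 6-FAM labelling and capillary electrophoresis. Gain- or loss-of-signal is fitted against DMSO.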
X-box-binding protein 1 (Homo sapiens), sequence (P17861 whole entry, looked up): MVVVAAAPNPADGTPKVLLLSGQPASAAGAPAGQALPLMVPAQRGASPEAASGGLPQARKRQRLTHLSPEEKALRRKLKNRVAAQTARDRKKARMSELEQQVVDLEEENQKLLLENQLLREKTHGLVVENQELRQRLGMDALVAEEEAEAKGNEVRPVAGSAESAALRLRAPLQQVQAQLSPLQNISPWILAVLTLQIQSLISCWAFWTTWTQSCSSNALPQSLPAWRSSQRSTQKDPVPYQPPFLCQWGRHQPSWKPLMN

A short description of assay [16]: ATG_GAL4_TRANS: Attagene TRANS-FACTORIAL HepG2 Assay for GAL4 (Internal Marker) (AID 2282976; active means hit-call score of the fitted dose curve at least 0.9, where 1 is the maximum). Conditions: HepG2 Attagene TRANS GAL4 internal marker reporter. Put shortly: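 In transfected human HepG2 liver cells dosed 24 h, GAL4 reporter mRNA serves as a baseline marker. Detection by RT-PCR with fluorescent capillary electrophoresis, activity fitted upward relative to DMSO.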

Assay [17] is described as follows: ATG_M_19_TRANS: Attagene TRANS-FACTORIAL HepG2 Assay for M19 Transcription Factor (Internal Marker) (AID 2282974; active means hit-call score of the fitted dose curve at least 0.9, where 1 is the maximum). Conditions: HepG2 Attagene TRANS-FACTORIAL M19 internal marker reporter. In a few lines:
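After transfection of HepG2 with GAL4-UAS-driven reporter constructs, cells are dosed for 24 h. Total RNA is reverse-transcribed, reporter sequences PCR-amplified and labelled, then HpaI-digested and sized by capillary electrophoresis.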

A short description of assay [18]: ATG_PBREM_CIS: Attagene CIS-FACTORIAL HepG2 Assay for human Phenobarbital-responsive Enhancer Module (PBREM) (AID 2282955). The settings on record: HepG2 PBREM cis-reporter, Attagene multiplexed transcription; actives raise or lower the signal. Put shortly:
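HepG2, transient MRTU transfection, 24 h dosing; RNA → oligo(dT) RT → PCR → 6-FAM extension → HpaI → CE. Bidirectional fit vs DMSO.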

Assay [19] concerns the target Nuclear receptor subfamily 1 group I member 3 (Homo sapiens) (UniProt Q14994). Nature of the assay: ATG_CAR_TRANS: Attagene TRANS-FACTORIAL HepG2 Assay for human Constitutive Androstane Receptor (CAR) (AID 2282969; active means hit-call score of the fitted dose curve at least 0.9, where 1 is the maximum;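 further: activators raise reporter mRNA above DMSO so AC50 marks induction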). The settings on record: HepG2 Attagene TRANS-FACTORIAL CAR reporter. Put shortly:
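HepG2 cells transiently transfected with GAL4-UAS reporter units; TRANS format reads activity of exogenous chimeric NR-Gal4 protein. After 24 h dosing, reporter mRNA quantified by RT-PCR, 6-FAM labelling and capillary electrophoresis; gain of signal fitted against DMSO.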

The target of assay [20] is Steroid hormone receptor ERR1 (Homo sapiens) (UniProt P11474). The assay can be described thus: ATG_ERRa_TRANS: Attagene TRANS-FACTORIAL HepG2 Assay for human Estrogen-Related Receptor alpha (ERRa) (AID 2282971; active means hit-call score of the fitted dose curve at least 0.9, where 1 is the maximum). Conditions: HepG2 Attagene TRANS reporter, ERRa transactivation. In a few lines:
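Reporter transcripts from ERRa-Gal4 chimera activity measured in transiently transfected human HepG2 cells 24 hours after dosing, using RT-PCR with 6-FAM primer extension, HpaI digestion and capillary electrophoresis; DMSO is baseline.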

Records with an inconclusive call do not appear. Active and inactive are the calls of the source. How the source made its calls, unless noted: active means hit-call score of the fitted dose curve at least 0.9, where 1 is the maximum; inactive means score below 0.9.

Estrogen receptor (Homo sapiens), sequence (P03372 whole entry, looked up, the tested form may be a part): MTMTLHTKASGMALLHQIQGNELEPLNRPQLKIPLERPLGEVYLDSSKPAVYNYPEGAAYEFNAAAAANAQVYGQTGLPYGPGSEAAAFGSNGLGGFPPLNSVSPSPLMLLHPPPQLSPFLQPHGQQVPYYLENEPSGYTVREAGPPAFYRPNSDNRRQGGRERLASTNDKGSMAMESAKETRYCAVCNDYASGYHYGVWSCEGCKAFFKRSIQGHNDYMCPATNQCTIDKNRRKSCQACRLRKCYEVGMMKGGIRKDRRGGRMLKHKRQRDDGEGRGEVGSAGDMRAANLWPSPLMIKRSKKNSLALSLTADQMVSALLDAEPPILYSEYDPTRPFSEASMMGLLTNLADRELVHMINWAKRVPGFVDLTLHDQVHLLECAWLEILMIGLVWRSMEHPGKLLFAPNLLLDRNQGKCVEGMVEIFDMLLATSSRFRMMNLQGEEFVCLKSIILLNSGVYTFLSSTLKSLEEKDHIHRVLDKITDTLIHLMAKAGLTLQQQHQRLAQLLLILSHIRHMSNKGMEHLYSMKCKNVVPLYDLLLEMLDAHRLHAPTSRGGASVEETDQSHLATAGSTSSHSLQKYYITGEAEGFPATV
Nuclear receptor subfamily 1 group I member 3 (Homo sapiens), sequence (Q14994 whole entry, looked up, the tested form may be a part): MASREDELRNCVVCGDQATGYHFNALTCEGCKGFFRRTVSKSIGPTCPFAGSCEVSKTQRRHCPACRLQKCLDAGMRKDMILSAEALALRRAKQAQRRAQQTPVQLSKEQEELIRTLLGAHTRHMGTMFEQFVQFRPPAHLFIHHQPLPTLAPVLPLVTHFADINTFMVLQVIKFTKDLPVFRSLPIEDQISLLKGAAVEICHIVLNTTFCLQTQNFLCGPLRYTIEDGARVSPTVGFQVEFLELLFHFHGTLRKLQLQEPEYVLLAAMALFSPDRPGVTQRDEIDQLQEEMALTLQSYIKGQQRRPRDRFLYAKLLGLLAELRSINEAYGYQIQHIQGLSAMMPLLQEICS
Paired box protein Pax-6 (Homo sapiens), sequence (P26367 whole entry, looked up): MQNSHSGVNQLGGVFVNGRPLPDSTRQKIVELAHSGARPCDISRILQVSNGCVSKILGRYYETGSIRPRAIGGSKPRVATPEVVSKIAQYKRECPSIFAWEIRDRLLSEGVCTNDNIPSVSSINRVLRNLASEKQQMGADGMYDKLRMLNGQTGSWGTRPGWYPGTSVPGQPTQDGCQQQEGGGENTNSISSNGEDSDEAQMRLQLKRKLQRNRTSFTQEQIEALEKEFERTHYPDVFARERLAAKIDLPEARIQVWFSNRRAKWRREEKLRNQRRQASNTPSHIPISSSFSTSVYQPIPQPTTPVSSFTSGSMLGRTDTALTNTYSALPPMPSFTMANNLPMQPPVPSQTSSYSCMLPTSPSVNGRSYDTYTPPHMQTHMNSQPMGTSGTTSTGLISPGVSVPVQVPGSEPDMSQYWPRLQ
Transcription factor Sp1 (Homo sapiens), sequence (P08047 whole entry, looked up): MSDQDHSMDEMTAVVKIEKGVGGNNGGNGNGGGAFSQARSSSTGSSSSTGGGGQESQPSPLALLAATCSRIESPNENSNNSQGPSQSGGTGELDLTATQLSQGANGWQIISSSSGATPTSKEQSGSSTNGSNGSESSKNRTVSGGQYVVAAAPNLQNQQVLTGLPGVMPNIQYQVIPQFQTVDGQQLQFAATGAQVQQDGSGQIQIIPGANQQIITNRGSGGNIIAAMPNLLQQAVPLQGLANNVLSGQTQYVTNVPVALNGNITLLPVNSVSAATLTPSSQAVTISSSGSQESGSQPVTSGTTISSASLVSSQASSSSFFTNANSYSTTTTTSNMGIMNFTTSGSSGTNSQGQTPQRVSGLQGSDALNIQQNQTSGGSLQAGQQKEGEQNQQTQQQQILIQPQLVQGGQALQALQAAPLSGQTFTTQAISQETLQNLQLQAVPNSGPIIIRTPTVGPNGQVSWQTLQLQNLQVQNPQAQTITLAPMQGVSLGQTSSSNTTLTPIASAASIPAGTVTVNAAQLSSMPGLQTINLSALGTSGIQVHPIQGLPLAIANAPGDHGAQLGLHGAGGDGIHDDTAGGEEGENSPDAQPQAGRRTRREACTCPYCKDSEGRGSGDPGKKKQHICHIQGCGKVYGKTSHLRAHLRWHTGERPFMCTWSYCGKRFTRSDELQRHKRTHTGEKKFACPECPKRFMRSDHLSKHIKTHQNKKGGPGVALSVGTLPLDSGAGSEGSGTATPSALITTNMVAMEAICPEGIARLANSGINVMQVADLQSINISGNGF
Steroid hormone receptor ERR1 (Homo sapiens), sequence (P11474 whole entry, looked up, the tested form may be a part): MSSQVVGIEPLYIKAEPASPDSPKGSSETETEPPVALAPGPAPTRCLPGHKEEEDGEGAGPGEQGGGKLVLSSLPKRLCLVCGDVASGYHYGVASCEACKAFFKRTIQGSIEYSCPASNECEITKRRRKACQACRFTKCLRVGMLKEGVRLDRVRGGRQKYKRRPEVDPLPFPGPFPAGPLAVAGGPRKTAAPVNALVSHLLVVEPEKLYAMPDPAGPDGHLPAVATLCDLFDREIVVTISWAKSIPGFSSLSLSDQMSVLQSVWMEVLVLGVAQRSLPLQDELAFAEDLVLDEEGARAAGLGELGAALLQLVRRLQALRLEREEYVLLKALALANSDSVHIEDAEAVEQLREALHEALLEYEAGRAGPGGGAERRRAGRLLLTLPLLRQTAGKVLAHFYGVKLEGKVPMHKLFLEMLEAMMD

`COC(=O)CC(C)CCC=C(C)C` (configuration not stated): the call in [1], in assay [3], in [4], in assay [5], in assay [6] and in assay [7] was inactive. For the same molecule, the molecule was called inactive in [8], in [9], in [10], in [11], in assay [12] and in assay [13]. For the same molecule, the call in assay [14], in assay [15] and in assay [16] was inactive. Further, the AC50 in assay [2] was 69.2 µM (active).
In the case of `CC(C)(C)C1CCC(=O)CC1`, the molecule was classed as inactive in assay [1], in [2], in assay [3], in assay [4], in assay [5] and in [6]. Also, the call in [7], in assay [8], in [10], in assay [11], in assay [12] and in assay [13] was inactive. The call in assay [14], in [15], in [17] and in [16] was inactive. Further, in assay [9], the AC50 was 152 µM (active).
Regarding `CCOC(=O)/C=C\C(=O)OCC`, the call in [1], in assay [2], in assay [4], in assay [5], in assay [6] and in assay [7] was inactive. Moreover, the call in [8], in assay [9], in assay [10], in assay [11], in assay [12] and in [13] was inactive. The molecule was called inactive in [14], in [15] and in assay [17]. Further, in assay [3], the AC50 is 7.64 µM (active).
For `CCCCCC1=CCCC1=O`, the result in assay [18], in [3], in assay [5], in [6], in assay [7] and in assay [8] was inactive. Besides, the result in [9], in assay [10], in assay [11], in assay [12], in assay [13] and in [19] was inactive. For the same molecule, the result in assay [14] and in assay [15] was inactive. For the same molecule, the half-maximal activity concentration (AC50) in assay [2] is 27.4 µM (active).
As to `Cc1cc(C)n(CO)n1`, the result in assay [1], in assay [2], in assay [3], in [4], in [5] and in assay [6] was inactive. Moreover, the outcome in assay [7], in assay [8], in assay [9], in assay [10], in assay [11] and in [12] was inactive. In addition, the molecule was classed as inactive in assay [13], in assay [14] and in [16].
As for `CC(C)CC(=O)OCc1ccccc1`, the outcome in assay [18], in assay [2], in assay [3], in assay [4], in assay [6] and in [7] was inactive. The molecule was called inactive in [9], in [10], in assay [11], in assay [12], in assay [13] and in [19]. In addition, the molecule was called inactive in assay [14] and in assay [16].
Consider `CC1CCC(=O)C1=O` (configuration not stated), for which the outcome in assay [18], in assay [3], in [5], in assay [6], in assay [7] and in assay [8] was inactive. Besides, the molecule was classed as inactive in assay [9], in [10], in assay [11], in assay [12], in assay [13] and in assay [19]. Further, the call in [14], in assay [15], in assay [17] and in assay [16] was inactive. Moreover, the AC50 in [2] was 59 µM (active).
As for `CCCCOCCOCCOC(C)=O`, the result in assay [18], in [2], in [4], in assay [5], in [6] and in assay [7] was inactive. Further, the result in [9], in assay [10], in [11], in [12], in [13] and in assay [14] was inactive. For the same molecule, the molecule was called inactive in assay [20], in [15], in [17] and in assay [16].
`CC(C)(C)N`: the outcome in assay [18], in [2], in assay [3], in assay [4], in assay [5] and in assay [6] was inactive. Further, the call in assay [7], in assay [8], in assay [9], in assay [10], in assay [11] and in [12] was inactive. For the same molecule, the result in assay [13], in assay [15], in [17] and in assay [16] was inactive.
